According to PubChem BioAssay (EPA / NIEHS):
Records with an inconclusive call do not appear. Activity calls are given as the source filed them. How the source made its calls, unless noted: active means hit-call score of the fitted dose curve at least 0.9, where 1 is the maximum; inactive means score below 0.9.

Experiments:
[1] = target: Paired box protein Pax-6 (Homo sapiens) (UniProt P26367); experiment: ATG_Pax6_CIS: Attagene CIS-FACTORIAL HepG2 Assay for human Paired Box 6 (PAX6) (AID 2282956); conditions: HepG2 CIS-FACTORIAL PAX6 reporter transcription, RNA readout; actives raise or lower the signal
Outline: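 Values derive from bidirectional curve fitting of reporter mRNA signal relative to DMSO. HepG2 cells bearing transfected cis-regulated MRTUs were exposed for 24 h; transcripts were read by RT-PCR and capillary electrophoresis.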

[2] = ATG_PXRE_CIS: Attagene CIS-FACTORIAL HepG2 Assay for human Pregnane X Receptor Element (PXRE) (AID 2282957); conditions: HepG2 Attagene CIS-FACTORIAL PXRE reporter, mRNA; actives raise or lower the signal
Outline: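 Bidirectional activity, baselined to DMSO, derived from reporter mRNA fluorescence (RT-PCR plus capillary electrophoresis) in HepG2 cells bearing cis-promoter reporter units, 24 h exposure.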

[3] = ATG_Sox_CIS: Attagene CIS-FACTORIAL HepG2 Assay for human SRY-box transcription factor (SOX) (AID 2282960); conditions: HepG2 Attagene cis-factorial SOX reporter, mRNA; actives raise or lower the signal
Outline: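 Read-out: fluorescent RT-PCR products of SOX1-linked reporter transcripts resolved by capillary electrophoresis, fitted bidirectionally against DMSO. Transiently transfected HepG2 cells, 24 h after chemical exposure, endogenous transcription factor activity.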

[4] = ATG_SREBP_CIS: Attagene CIS-FACTORIAL HepG2 Assay for human Sterol Regulatory Element Binding (SREBP) (AID 2282962); conditions: HepG2 Attagene cis-factorial SREBP reporter, mRNA; actives raise or lower the signal
Outline: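 Values derive from bidirectional curve fitting with DMSO as baseline. The underlying measurement is reporter mRNA from cis-element-regulated units in transiently transfected HepG2, quantified by RT-PCR and capillary electrophoresis after 24 h exposure.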

[5] = target: Signal transducer and activator of transcription 3 (Homo sapiens) (UniProt P40763); experiment: ATG_STAT3_CIS: Attagene CIS-FACTORIAL HepG2 Assay for human Signal Transducer and Activator of Transcription 3 (STAT3) (AID 2282963); conditions: HepG2, Attagene cis-factorial STAT3 reporter transcription; actives raise or lower the signal
Outline: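 Cis-factorial format: endogenous transcription factors in HepG2 drive transfected reporter units. After 24 h treatment, reporter RNA was reverse-transcribed, amplified, FAM-labelled and HpaI-digested before CE analysis; activity scored in both directions against DMSO.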

[6] = ATG_TA_CIS: Attagene CIS-FACTORIAL HepG2 Assay for human TA Basal Promoter (AID 2282964); conditions: HepG2 Attagene CIS-factorial TA basal promoter reporter; actives raise or lower the signal
Outline: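 Transfected HepG2, 24 h compound exposure; RNA → RT-PCR → FAM primer extension → HpaI cut → CE fluorescence. Gain/loss-of-signal fitted against DMSO negative control. Background-control readout.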

[7] = ATG_TCF_b_cat_CIS: Attagene CIS-FACTORIAL HepG2 Assay for human T-Cell-Factor with beta-catenin (TCF/b-cat) (AID 2282965); conditions: HepG2 TCF/beta-catenin cis-reporter transcription, actives raise or lower the signal
Outline: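 Endogenous TCF/LEF activity read as reporter transcript level via RT-PCR and capillary electrophoresis fluorescence in transfected HepG2, 24 h exposure; gain or loss of signal fitted against DMSO controls.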

[8] = ATG_TAL_CIS: Attagene CIS-FACTORIAL HepG2 Assay for human TAL Basal Promoter (AID 2282966); conditions: HepG2 Attagene cis-factorial TAL promoter reporter; actives raise or lower the signal;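 further: background control endpoint measuring basal TAL promoter reporter mRNA not a specific factor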
Outline: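 Human hepatoma HepG2 cells, transfected with promoter-regulated reporter units, were treated 24 h. Reporter transcript levels, measured through RT-PCR and capillary electrophoresis, were fitted for gain or loss relative to DMSO.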

[9] = ATG_TGFb_CIS: Attagene CIS-FACTORIAL HepG2 Assay for human Transforming Growth Factor (TGF) (AID 2282967); conditions: HepG2 Attagene CIS TGFb reporter, mRNA transcription; actives raise or lower the signal
Outline: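 Readout: fluorescently labeled reporter cDNA fragments resolved by capillary electrophoresis after RT-PCR. Transfected HepG2 cells dosed for 24 h; endogenous TF activity at TGFB1-linked cis element; gain or loss fitted relative to DMSO.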

[10] = ATG_VDRE_CIS: Attagene CIS-FACTORIAL HepG2 Assay for human Vitamin D Receptor Element (VDRE) (AID 2282968); conditions: HepG2 VDRE cis-reporter transcription, actives raise or lower the signal
Outline: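 Measures endogenous factor activity through cis-element-driven reporter transcripts in transiently transfected HepG2. Cells are treated 24 h; reporter mRNA is quantified by RT-PCR and capillary electrophoresis; fitting is bidirectional.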

[11] = target: Estrogen receptor (Homo sapiens) (UniProt P03372); experiment: ATG_ERa_TRANS: Attagene TRANS-FACTORIAL HepG2 Assay for human Estrogen Receptor alpha (ERa) (AID 2282970; active means hit-call score of the fitted dose curve at least 0.9, where 1 is the maximum); conditions: HepG2 Attagene TRANS ERa GAL4 reporter, mRNA
Outline: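 Signal derives from fluorescence of labelled reporter PCR fragments separated by capillary electrophoresis. HepG2 cells transiently carrying multiple GAL4-UAS reporter units were treated 24 hours, and induction above DMSO baseline was fitted as activity.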

[12] = target: X-box-binding protein 1 (Homo sapiens) (UniProt P17861); experiment: ATG_Xbp1_CIS: Attagene CIS-FACTORIAL HepG2 Assay for human X-box Binding Protein 1 (XBP1) (AID 2282972); conditions: HepG2 XBP1 cis-element reporter, Attagene multiplex; actives raise or lower the signal
Outline: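 Human hepatoma HepG2, cis-element reporter system, 24 h treatment; mRNA quantified by RT-PCR/CE fluorescence; fit relative to DMSO.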

[13] = ATG_RORE_CIS: Attagene CIS-FACTORIAL HepG2 Assay for human RAR-related Orphan Receptor Element (RORE) (AID 2282959); conditions: HepG2 Attagene cis-factorial RORE reporter, mRNA; actives raise or lower the signal
Outline: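 Readout: fluorescent reporter mRNA by RT-PCR plus capillary electrophoresis, 24 h after dosing transfected HepG2 cells. Endogenous transcription factor activity on a cis promoter element is measured. Gain or loss of signal fitted against DMSO.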

[14] = target: Transcription factor Sp1 (Homo sapiens) (UniProt P08047); experiment: ATG_Sp1_CIS: Attagene CIS-FACTORIAL HepG2 Assay for human Specificity Protein 1 (Sp1) (AID 2282961); conditions: HepG2 Sp1 cis-reporter transcription, actives raise or lower the signal
Outline: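 Read-out: fluorescence of 6-FAM-labeled, HpaI-digested RT-PCR products separated by capillary electrophoresis. HepG2 cells carried transfected cis-element reporter units and were exposed to chemicals for 24 h; gain or loss of signal fitted relative to DMSO.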

[15] = ATG_GAL4_TRANS: Attagene TRANS-FACTORIAL HepG2 Assay for GAL4 (Internal Marker) (AID 2282976; active means hit-call score of the fitted dose curve at least 0.9, where 1 is the maximum); conditions: HepG2 Attagene TRANS GAL4 internal marker reporter
Outline: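 Liver HepG2 line bearing multiplexed GAL4-UAS reporter constructs; 24 h chemical treatment. Transcripts were quantified as fluorescent fragments on capillary electrophoresis after RT-PCR and HpaI cut, with activity fitted upward from DMSO.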

[16] = target: Nuclear receptor subfamily 1 group I member 3 (Homo sapiens) (UniProt Q14994); experiment: ATG_CAR_TRANS: Attagene TRANS-FACTORIAL HepG2 Assay for human Constitutive Androstane Receptor (CAR) (AID 2282969; active means hit-call score of the fitted dose curve at least 0.9, where 1 is the maximum;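 further: activators raise reporter mRNA above DMSO so AC50 marks induction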); conditions: HepG2 Attagene TRANS-FACTORIAL CAR reporter
Outline: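 Signal is reporter mRNA induction relative to DMSO, measured 24 h after dosing by RT-PCR with fluorescent primer extension and capillary electrophoresis. Human HepG2 liver cells carried transiently transfected chimeric NR-Gal4/GAL4-UAS reporter constructs.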

[17] = ATG_M_19_TRANS: Attagene TRANS-FACTORIAL HepG2 Assay for M19 Transcription Factor (Internal Marker) (AID 2282974; active means hit-call score of the fitted dose curve at least 0.9, where 1 is the maximum); conditions: HepG2 Attagene TRANS-FACTORIAL M19 internal marker reporter
Outline: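 24 h chemical exposure of transiently transfected HepG2 (MRTU library). RNA → oligo(dT) RT → PCR → 6-FAM labelling → HpaI cut → CE fluorescence. Positive-direction fit vs DMSO baseline; background internal-marker readout.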

Measured: AC50

Paired box protein Pax-6 (Homo sapiens), sequence (P26367 whole entry, looked up): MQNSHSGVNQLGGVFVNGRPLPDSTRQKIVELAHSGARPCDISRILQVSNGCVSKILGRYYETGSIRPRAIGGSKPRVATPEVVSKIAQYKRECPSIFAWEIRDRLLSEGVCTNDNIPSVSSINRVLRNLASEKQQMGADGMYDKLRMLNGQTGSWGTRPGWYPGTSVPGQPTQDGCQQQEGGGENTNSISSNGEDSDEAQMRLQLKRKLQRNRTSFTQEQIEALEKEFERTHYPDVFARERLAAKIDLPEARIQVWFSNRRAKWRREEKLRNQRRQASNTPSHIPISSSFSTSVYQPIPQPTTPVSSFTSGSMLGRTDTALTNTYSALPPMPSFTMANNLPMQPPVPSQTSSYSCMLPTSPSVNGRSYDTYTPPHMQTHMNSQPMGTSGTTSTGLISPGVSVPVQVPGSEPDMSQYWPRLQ
X-box-binding protein 1 (Homo sapiens), sequence (P17861 whole entry, looked up): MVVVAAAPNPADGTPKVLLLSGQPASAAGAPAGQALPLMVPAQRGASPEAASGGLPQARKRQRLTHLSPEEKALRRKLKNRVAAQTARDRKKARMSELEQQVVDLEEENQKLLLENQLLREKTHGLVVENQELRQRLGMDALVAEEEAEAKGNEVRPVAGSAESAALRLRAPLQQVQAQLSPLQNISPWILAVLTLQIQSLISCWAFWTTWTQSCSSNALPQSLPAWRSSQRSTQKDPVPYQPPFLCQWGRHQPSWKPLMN
Signal transducer and activator of transcription 3 (Homo sapiens), sequence (P40763 whole entry, looked up): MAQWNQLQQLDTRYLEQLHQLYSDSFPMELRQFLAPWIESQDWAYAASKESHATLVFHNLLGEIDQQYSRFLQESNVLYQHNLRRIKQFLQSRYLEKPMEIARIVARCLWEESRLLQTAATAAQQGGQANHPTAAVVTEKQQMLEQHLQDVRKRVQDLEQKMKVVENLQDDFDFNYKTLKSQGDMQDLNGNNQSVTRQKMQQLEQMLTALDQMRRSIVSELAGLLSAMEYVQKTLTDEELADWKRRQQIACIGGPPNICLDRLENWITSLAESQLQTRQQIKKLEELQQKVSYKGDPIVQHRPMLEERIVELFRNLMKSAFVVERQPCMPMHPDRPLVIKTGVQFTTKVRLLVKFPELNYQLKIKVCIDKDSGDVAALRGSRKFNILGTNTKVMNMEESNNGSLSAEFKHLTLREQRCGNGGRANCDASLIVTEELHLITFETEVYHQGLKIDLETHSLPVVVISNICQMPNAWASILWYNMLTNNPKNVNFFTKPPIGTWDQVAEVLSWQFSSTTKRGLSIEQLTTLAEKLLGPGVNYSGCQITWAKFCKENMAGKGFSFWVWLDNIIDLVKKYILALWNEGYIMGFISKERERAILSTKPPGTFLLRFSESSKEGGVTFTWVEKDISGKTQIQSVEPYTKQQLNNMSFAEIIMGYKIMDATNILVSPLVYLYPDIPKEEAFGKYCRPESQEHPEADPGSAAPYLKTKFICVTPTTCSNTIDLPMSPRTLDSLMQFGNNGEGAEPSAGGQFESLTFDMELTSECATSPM
Transcription factor Sp1 (Homo sapiens), sequence (P08047 whole entry, looked up): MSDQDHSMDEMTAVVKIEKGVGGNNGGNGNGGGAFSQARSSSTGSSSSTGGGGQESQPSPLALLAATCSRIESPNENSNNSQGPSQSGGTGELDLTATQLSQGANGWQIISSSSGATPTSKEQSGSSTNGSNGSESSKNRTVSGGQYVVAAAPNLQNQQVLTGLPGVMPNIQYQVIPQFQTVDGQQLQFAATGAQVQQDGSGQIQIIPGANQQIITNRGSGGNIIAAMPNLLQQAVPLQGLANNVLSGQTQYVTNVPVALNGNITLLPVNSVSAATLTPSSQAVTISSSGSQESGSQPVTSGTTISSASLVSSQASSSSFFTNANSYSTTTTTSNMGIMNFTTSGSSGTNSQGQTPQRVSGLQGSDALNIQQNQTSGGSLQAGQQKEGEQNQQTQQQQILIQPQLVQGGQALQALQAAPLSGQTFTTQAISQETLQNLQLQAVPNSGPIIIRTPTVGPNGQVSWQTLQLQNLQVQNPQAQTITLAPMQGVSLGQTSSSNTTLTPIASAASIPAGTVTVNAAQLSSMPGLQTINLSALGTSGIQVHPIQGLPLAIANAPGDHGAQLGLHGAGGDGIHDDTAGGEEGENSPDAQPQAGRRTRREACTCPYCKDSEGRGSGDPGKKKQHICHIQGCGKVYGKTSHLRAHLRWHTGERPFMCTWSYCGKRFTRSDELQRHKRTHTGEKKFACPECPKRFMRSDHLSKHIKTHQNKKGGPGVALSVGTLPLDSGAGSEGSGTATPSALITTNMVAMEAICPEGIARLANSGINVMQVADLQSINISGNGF
Estrogen receptor (Homo sapiens), sequence (P03372 whole entry, looked up, the tested form may be a part): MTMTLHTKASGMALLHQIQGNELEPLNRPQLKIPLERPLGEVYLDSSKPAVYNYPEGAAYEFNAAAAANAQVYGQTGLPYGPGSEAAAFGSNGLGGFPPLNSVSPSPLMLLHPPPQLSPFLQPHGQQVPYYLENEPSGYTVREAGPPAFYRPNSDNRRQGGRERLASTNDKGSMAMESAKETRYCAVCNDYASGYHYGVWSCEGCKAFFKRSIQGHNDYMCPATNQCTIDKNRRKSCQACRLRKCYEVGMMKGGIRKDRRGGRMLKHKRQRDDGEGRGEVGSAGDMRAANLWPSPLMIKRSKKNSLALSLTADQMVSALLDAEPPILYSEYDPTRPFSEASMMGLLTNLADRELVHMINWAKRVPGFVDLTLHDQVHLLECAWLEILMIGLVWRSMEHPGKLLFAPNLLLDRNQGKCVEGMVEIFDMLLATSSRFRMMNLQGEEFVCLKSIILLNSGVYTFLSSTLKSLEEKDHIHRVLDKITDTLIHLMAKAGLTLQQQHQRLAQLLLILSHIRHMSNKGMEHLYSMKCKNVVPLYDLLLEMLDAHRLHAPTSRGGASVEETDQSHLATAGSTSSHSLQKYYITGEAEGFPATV
Nuclear receptor subfamily 1 group I member 3 (Homo sapiens), sequence (Q14994 whole entry, looked up, the tested form may be a part): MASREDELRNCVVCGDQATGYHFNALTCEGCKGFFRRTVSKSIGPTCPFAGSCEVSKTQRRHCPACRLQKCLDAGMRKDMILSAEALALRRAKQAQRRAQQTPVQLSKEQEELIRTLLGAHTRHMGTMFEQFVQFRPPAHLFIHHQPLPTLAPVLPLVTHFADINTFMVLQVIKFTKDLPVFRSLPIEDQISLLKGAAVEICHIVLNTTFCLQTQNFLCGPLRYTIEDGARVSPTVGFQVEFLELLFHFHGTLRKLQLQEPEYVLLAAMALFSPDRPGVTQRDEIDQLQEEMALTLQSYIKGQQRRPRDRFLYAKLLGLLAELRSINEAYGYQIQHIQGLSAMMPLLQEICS

C=C[C@](C)(O)CC[C@@H]1[C@@]2(C)CCCC(C)(C)[C@@H]2CC[C@@]1(C)O
active: [2] 0.357 µM
inactive: [1] | [3] | [4] | [5] | [6] | [7] | [8] | [9] | [10] | [11] | [12]

COc1ccc([C@@H]2CC(=O)c3c(O)cc(O[C@@H]4O[C@H](CO[C@@H]5O[C@@H](C)[C@H](O)[C@@H](O)[C@H]5O)[C@@H](O)[C@H](O)[C@H]4O)cc3O2)cc1OC
inactive: [1] | [2] | [13] | [3] | [14] | [6] | [7] | [8] | [9] | [10] | [11] | [12] | [15]

NCCCN1CCN(CCCN)CC1
active: [2] 53.7 µM
inactive: [1] | [3] | [14] | [4] | [5] | [6] | [7] | [8] | [9] | [10] | [16] | [11] | [12] | [17]

CCCCNc1ccc(NCCCC)c2c1C(=O)c1ccccc1C2=O
inactive: [1] | [3] | [14] | [4] | [5] | [6] | [7] | [8] | [9] | [10] | [11] | [12] | [17]
active: [2] 0.886 µM

CC1(C)O[C@@H]2C[C@H]3[C@@H]4C[C@H](F)C5=CC(=O)C=C[C@]5(C)[C@@]4(F)[C@@H](O)C[C@]3(C)[C@]2(C(=O)CO)O1
active: [2] 6.12 µM | [11] 9.67 µM
inactive: [1] | [3] | [14] | [4] | [5] | [6] | [7] | [8] | [9] | [10] | [12]
